Compound activity deposited in PubChem by several laboratories.
CYP2C9 act: activators of human CYP2C9; activation factor at 5 µM; AID 1024; recombinant CYP2C9, luciferin-H conversion, luminescence; hits give high values; factor 1 = untreated enzyme, 0 = blocked; P11712; 1.4% of 96,000 active;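 active means activation factor of 2 or more for CYP2C9 at a 5 µM dose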;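 further: 0 = sulfaphenazole-blocked wells and 1 = vehicle-only wells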
Cav3 T inh: blocks human Cav3.2 T-type calcium channel; Cav3.2-expressing cells, Fluo-4 calcium fluorescence FDSS; hits give low values; B-score at 10 µM; O95180; 4% of 100,000 active; AID 449739;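 active means single-dose well whose peak fluorescence ratio is a statistical outlier from its plate by either plate-standardised score or position-corrected B-score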
CYP2C19 act: increases human CYP2C19 enzyme activity; recombinant CYP2C19, luciferin-H EGE luminescence; hits give high values; 0 = fully inhibited enzyme, 1 = untreated enzyme; activation factor at 5 µM; 96,000 tested, under 10 active; AID 1025;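 active means activation factor of at least 2 at 5 µM in the primary screen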;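 further: 0 = wells with 2.5 mM tranylcypromine and 1 = vehicle-only wells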
CYP2C9 inhib: human CYP2C9 inhibition | P11712 | CYP2C9 Supersomes, luciferin-H conversion, luminescence | inhibition, % at 5 µM | 20% of 96,000 active;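 active means blocking of liver enzyme CYP2C9 beyond about 50% at 5 µM, limit read from the data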
CYP2C19 inh: human CYP2C19 inhibition; AID 778; P33261; CYP2C19 Supersomes, luciferin-H EGE luminescence, 30 min; inhibition, % at 5 µM; 21% of 96,000 active;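 active means CYP2C19 inhibition above a set limit at 5 µM in the primary screen, cut at about 50% in these data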;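 further: plate controls were negative control wells for no effect and 2.5 mM tranylcypromine positive control for full effect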
Starred values were filed as active, the others as inactive; x = no result given. In the library only some 27% were active in any assay of this set; here they are far more common.

SMILES	CYP2C9 act	Cav3 T inh	CYP2C19 act	CYP2C9 inhib	CYP2C19 inh
CC(=O)NC(CCS(C)(=O)=O)C(=O)N1CCc2ccccc21 (centres undefined)	1.1	1.2	1.1	-10	-7
O=C(NCCCN1CCOCC1)c1ccc(Cl)s1	1.2	1.6	0.8	-19	20
COc1ccc(-c2nc3cnccn3c2Nc2ccc3c(c2)OCO3)cc1	0.1	-1	0.1	87*	88*
COc1ccc(S(=O)(=O)N(C)c2ccc(C(=O)NCC3CCCO3)cc2)cc1 (centres undefined)	0.5	0.92	1.1	53*	-6
Cc1c(C(=O)N2CCCCC2)nnn1-c1nonc1N	1	0.5	0.6	-5	40
CC1(C(=O)O)Cc2ccccc2C(=O)O1 (centres undefined)	1	2.3	1	-3	0
O=C(Nc1ccccn1)C1COc2ccccc2O1 (centres undefined)	x	-0.04	x	x	x
COC(=O)N1CCN(S(=O)(=O)c2ccc(F)cc2)CC1	x	0.76	x	x	x
CCC(C(=O)O/N=C(\N)c1ccc(Cl)cc1)c1ccccc1 (centres undefined)	0.8	-5.6*	0.7	17	34
CC(=O)Cc1nsc(NC(=O)c2cc(-c3cccc(C(F)(F)F)c3)oc2C)n1	0.8	0.0035	1	21	-3
CNc1nnc(-c2ccc(N(C)C)cc2)s1	x	0.68	x	x	x
CCC1CCCCN1CCCn1c(=S)[nH]c2ccccc2c1=O (centres undefined)	0.9	0.92	0.9	10	6
Cc1nc(COC(=O)c2ccc(S(=O)(=O)N3CCCC3)cc2)cs1	0.1	0.36	0.5	90*	48
CC(=O)Oc1ccc(C2OC(=O)c3ccccc3N2C(C)=O)cc1 (centres undefined)	0.9	0.88	0.9	9	8
CCN=C(Nc1cccc(F)c1)SC1CC(=O)N(c2ccc(OC)cc2)C1=O (centres undefined)	0.4	-1	0.7	59*	31
CCCCNC(=O)c1cc2c(=O)n3cccc(C)c3nc2n(Cc2ccncc2)c1=N	0.6	1	0.4	44	65*
N#Cc1ccc(-n2nccc2-c2cnc3n(c2=O)CCS3)cc1	0.8	0.41	0.1	24	92*
Cc1c(NC(=O)C(C)Sc2n[nH]c(N)n2)c(=O)n(-c2ccccc2)n1C (centres undefined)	1.1	0.16	1.1	-12	-6
CN(C)S(=O)(=O)N(CC(=O)Nc1cccc(F)c1)c1ccccc1	0.4	-1.1	0.6	57*	43
O=C(CN1C2CCC1CC(NC(=O)Nc1ccccc1)C2)NCc1ccco1 (centres undefined)	0.7	1.2	0.6	26	38
O=C(NCCN1CCOCC1)c1cc2sccc2n1Cc1ccc(Cl)cc1	0.3	-2.1	0.3	69*	70*
CC(C)P(=O)(Cc1cccc(C#N)c1)C(C)C	1	0.38	0.9	3	11
Cc1nc(C(=O)NC2CCOCC2)sc1C1(C)CC(c2cccc([N+](=O)[O-])c2)=NO1 (centres undefined)	x	-0.093	x	x	x
CCCC1CCC(C(=O)Nn2c(C)nc3ccccc3c2=O)CC1 (centres undefined)	x	0.076	x	x	x
CCOc1ccccc1NC(=O)c1ccc(S(=O)(=O)N2CCOCC2)cc1	1.3	-3	1	-27	4
SMILES	CYP2C9 act	Cav3 T inh	CYP2C19 act	CYP2C9 inhib	CYP2C19 inh
O=C(Nc1ccc(Cl)cc1)OCCn1nnnc1C(c1ccccc1Cl)N1CCOCC1 (centres undefined)	0.5	-6.9*	0.5	54*	46
O=C(Nc1nc(=O)c2ccccc2s1)c1ccccc1	1	0.32	1.1	-2	-8
CCOC(=O)CNC(=O)Nc1ccccc1C(=O)OC	1	0.37	0.8	-1	23
O=S(=O)(c1ccc(Cl)cc1Br)N1CCCCC1	1.8	-0.092	0.1	-85	87*
CCCOc1cccc(OCCSc2nc(C)cc(=O)[nH]2)c1	0.5	0.94	0.5	51*	46
Cn1c(Cn2nnc3ccccc32)nnc1SCC(=O)N1c2ccccc2CCc2ccccc21	0.4	-0.78	0.6	64*	40
CCCCOC1(c2ccccc2)NC(=S)NN=C1c1ccccc1 (centres undefined)	0.1	-2.7	0.2	95*	79*
O=C(NC1CC1)C1=C[C@@H](c2csc3ccccc23)C[C@@H](OCc2ccc(CO)cc2)O1	x	-0.031	x	x	x
